In PubChem BioAssay AID1159580 (chemical genetic matrix, 2015):
“And” between values parts separate entries of the source, which are not always exact repeats. Identical values can stand only once. In all, about 5,500 compounds went through this assay and about 2,000 (36%) were called active. Inconclusive results (about 18%) are left out. Cut-off read from the data, not from the text of the source: active = normalized growth mostly below about 0.91 (no sharp cut-off); inconclusive = no clear call, values can overlap the other calls; inactive = mostly above about 0.92. The list shows a part of the results.

Assay: chemical genetic growth profiling, strain panel (AID 1159580);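 note: tested at 20 µM; growth read once vehicle control cultures reached saturation at 30 °C; 1 = growth at the plate median or of vehicle wells; lower values mean less growth of the strain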
Conditions: S. cerevisiae deletion strains, growth OD

Measured: normalized growth

CCCCNc1cc(C(=O)O)cc(S(N)(=O)=O)c1Oc1ccccc1
inactive: locus YAL013W, strain DEP1, stronger effect = lower value 0.964 | locus YAL021C, strain ccr4, stronger effect = lower value 1.03 | locus YAL026C, strain drs2, stronger effect = lower value 1.01 | locus YAL030W, strain snc1, stronger effect = lower value 1.01 | locus YAL040C, strain CLN3, stronger effect = lower value 0.946 | locus YBL061C, strain skt5, stronger effect = lower value 0.992 | locus YBR009C, strain hhf1, stronger effect = lower value 0.997 | locus YBR021W, strain FUR4, stronger effect = lower value 0.985 | locus YBR023C, strain chs3, stronger effect = lower value 0.999 | locus YBR171W, strain sec66, stronger effect = lower value 0.998 | locus YBR229C, strain ROT2, stronger effect = lower value 0.987 | locus YBR231C, strain swc5, stronger effect = lower value 0.99 | locus YBR279W, strain paf1, stronger effect = lower value 1.01 | locus YCL011C, strain gbp2, stronger effect = lower value 1 | locus YCL016C, strain dcc1, stronger effect = lower value 0.993 | locus YCL029C, strain bik1, stronger effect = lower value 0.981 | locus YCL069W, strain vba3, stronger effect = lower value 1.01 | locus YCR088W, strain abp1, stronger effect = lower value 1.01 | locus YDL005C, strain med2, stronger effect = lower value 0.999 | locus YDL035C, strain GPR1, stronger effect = lower value 0.996 | locus YDL040C, strain nat1, stronger effect = lower value 0.999 | locus YDL074C, strain BRE1, stronger effect = lower value 1.03 | locus YDL101C, strain DUN1, stronger effect = lower value 0.992 | locus YDL134C, strain PPH21, stronger effect = lower value 0.965 | locus YDL185W, strain tfp1, stronger effect = lower value 0.98 | locus YDL192W, strain arf1, stronger effect = lower value 0.991 | locus YDR001C, strain nth1, stronger effect = lower value 1.01 | locus YDR069C, strain doa4, stronger effect = lower value 1.01 | locus YDR101C, strain arx1, stronger effect = lower value 0.992 | locus YDR137W, strain rgp1, stronger effect = lower value 1.01 | locus YDR150W, strain NUM1, stronger effect = lower value 0.975 | locus YDR159W, strain sac3, stronger effect = lower value 0.943 | locus YDR162C, strain NBP2, stronger effect = lower value 0.982 | locus YDR195W, strain ref2 0.983 | locus YDR297W, strain sur2, stronger effect = lower value 0.997 | locus YDR318W, strain mcm21, stronger effect = lower value 0.989 | locus YDR334W, strain swr1, stronger effect = lower value 1.02 | locus YDR335W, strain msn5, stronger effect = lower value 1.01 | locus YDR363W, strain ESC2, stronger effect = lower value 0.992 | locus YDR388W, stronger effect = lower value 0.975 | locus YDR392W, strain spt3, stronger effect = lower value 0.906 | locus YDR502C, strain sam2, stronger effect = lower value 1.01 | locus YEL003W, strain gim4, stronger effect = lower value 1.01 | locus YEL037C, strain rad23, stronger effect = lower value 1 | locus YEL061C, strain CIN8 (second series), stronger effect = lower value 1.03 | locus YEL061C, strain CIN8, stronger effect = lower value 0.994 | locus YER002W, strain NOP16, stronger effect = lower value 0.986 | locus YER015W, strain faa2, stronger effect = lower value 1.01 | locus YER016W, strain bim1, stronger effect = lower value 0.987 | locus YER110C, stronger effect = lower value 0.978 | locus YER111C, strain swi4, stronger effect = lower value 0.998 | locus YER155C, strain BEM2 (second series), stronger effect = lower value 0.974 | locus YER155C, strain BEM2, stronger effect = lower value 0.989 | locus YER167W, strain BCK2, stronger effect = lower value 0.98 | locus YFR010W, strain ubp6, stronger effect = lower value 1.01 | locus YGL078C, strain dbp3, stronger effect = lower value 0.97 | locus YGL086W, strain mad1, stronger effect = lower value 0.998 | locus YGL167C, strain pmr1, stronger effect = lower value 1 | locus YGL173C, strain kem1, stronger effect = lower value 0.983 | locus YGL227W, strain vid30, stronger effect = lower value 0.992 | locus YGL240W, strain doc1, stronger effect = lower value 0.996 | locus YGL248W, strain PDE1, stronger effect = lower value 1 | locus YGL253W, strain hxk2, stronger effect = lower value 1.04 | locus YGR078C, strain PAC10, stronger effect = lower value 0.98 | locus YGR135W, strain pre9, stronger effect = lower value 0.957 | locus YGR252W, strain gcn5, stronger effect = lower value 0.956 | locus YHR013C, strain ard1, stronger effect = lower value 0.972 | locus YHR027C, strain rpn1, stronger effect = lower value 1.01 | locus YHR030C, strain SLT2, stronger effect = lower value 0.983 and 1.03 | locus YHR079C, strain IRE1 (second series), stronger effect = lower value 0.99 | locus YHR079C, strain IRE1, stronger effect = lower value 1.07 | locus YHR094C, strain hxt1, stronger effect = lower value 0.97 | locus YHR129C, strain ARP1, stronger effect = lower value 0.99 | locus YHR142W, strain chs7, stronger effect = lower value 1.03 | locus YHR200W, strain rpn10, stronger effect = lower value 0.984 | locus YIL066C, strain RNR3, stronger effect = lower value 0.997 | locus YIL073C, strain SPO22, stronger effect = lower value 0.937 | locus YIL125W, strain kgd1, stronger effect = lower value 0.973 | locus YIR030C, strain dcg1, stronger effect = lower value 0.981 | locus YJL092W, strain hpr5, stronger effect = lower value 1.01 | locus YJL095W, strain BCK1 (second series), stronger effect = lower value 0.999 | locus YJL095W, strain BCK1, stronger effect = lower value 1.03 and 1.02 | locus YJL115W, strain asf1, stronger effect = lower value 1 | locus YJL129C, strain trk1, stronger effect = lower value 1.01 | locus YJL134W, strain LCB3, stronger effect = lower value 0.993 | locus YJL154C, strain vps35, stronger effect = lower value 1 | locus YJL164C, strain tpk1, stronger effect = lower value 1.01 | locus YJL166W, strain qcr8, stronger effect = lower value 1.01 | locus YJL168C, strain set2, stronger effect = lower value 0.982 | locus YJL187C, strain SWE1 (second series), stronger effect = lower value 1.01 | locus YJR043C, strain POL32, stronger effect = lower value 1 | locus YJR066W, strain TOR1, stronger effect = lower value 0.966 | locus YJR075W, strain HOC1, stronger effect = lower value 0.971
